These results are taken from PubChem BioAssay (NCATS).

Records with an inconclusive call do not appear. The source made the active and inactive calls. The call rests on the fitted dose curve; in most records, active means well fitted curve in the direction sought with a large enough effect; inconclusive means small, poorly fitted or top-dose-only effect, or another doubt; inactive means no such curve, though single readings can be large; an effect the other way counts as inactive or inconclusive.

For assay [1], the target named is Aldehyde dehydrogenase, mitochondrial (Homo sapiens) (UniProt P05091). Description: qHTS for Inhibitors of the Aldehyde Dehydrogenase Family (ALDH2) Primary screen (AID 2061308). Further: nearly all actives have a fitted effect of over 55% in size. The note with it: ALDH2 enzyme inhibition qHTS, 1536-well; series mostly up to 56 µM.
For assay [2], the target named is Retinaldehyde dehydrogenase 3 (Homo sapiens) (UniProt P47895). Description: qHTS for Inhibitors of the Aldehyde Dehydrogenase Family (ALDH1A3) Validation screen (AID 2061312). Further: nearly all actives have a fitted effect of over 45% in size. The settings on record: ALDH1A3 enzyme inhibition qHTS validation, fluorescence; series mostly up to 84.7 µM.
For assay [3] the target is unchanged. Description: qHTS for Inhibitors of the Aldehyde Dehydrogenase Family (ALDH1A3) Primary screen (AID 2061315). The note with it: ALDH inhibition qHTS; series mostly up to 56 µM. In general terms: In qHTS, concentration-response curves come from the screen itself.

For `COc1cc(C2Oc3c(OC)cc(CCCO)cc3C2CO)ccc1O` (stereo not drawn), the Potency result in assay [1] is “inactive”.
Regarding `FC(F)(F)c1cc(C(F)(F)F)c2ccc3nc(-c4nnco4)cn3c2n1`, the Potency result in assay [1], in assay [2] and in assay [3] was “inactive” throughout.
Turning to `C=C(F)c1sc(CNCCCNc2cc(=O)c3ccccc3[nH]2)c(C)c1Br`, the Potency result in assay [1], in assay [2] and in assay [3] was “inactive” each time.
As to `O=S(=O)(NC1CCC(c2cc(F)ccc2F)(S(=O)(=O)c2ccc(Cl)cc2)CC1)C(F)(F)F` (stereo not drawn), the Potency result in assay [1], in assay [2] and in assay [3] was “inactive” each time.
As for `CC(C)Oc1ccc(-c2cnc3c(-c4ccnc5ccccc45)cnn3c2)cc1`, the Potency entry in assay [1], in assay [2] and in assay [3] was “inactive” each time.
As for `COc1cc2ncnc(Nc3ccc(O)cc3)c2cc1OC`, the Potency result in assay [1] was “inactive”.
As for `CNc1ccc([N+](=O)[O-])c(Nc2ccc3[nH]ncc3c2)n1`, the Potency entry in assay [1], in assay [2] and in assay [3] was “inactive” in each case.
As for `COc1cc(C(CO)C(OC2OC(CO)C(O)C(O)C2O)c2ccc(O)c(OC)c2)ccc1O` (stereo not drawn), in assay [1], the Potency entry is “inactive”.
Consider `CCCN1CCC[C@@H](c2cccc(S(C)(=O)=O)c2)C1`, for which the Potency result in assay [1], in assay [2] and in assay [3] was “inactive” in each case.
On to `Nc1nc2c(c(N3CCNCC3)n1)CCC1=C2[C@@H]2CCCC[C@@H]2O1`, for which the Potency entry in assay [1], in assay [2] and in assay [3] was “inactive” throughout.
For the compound `CN(C)CCC(CSc1ccccc1)Nc1ccc(S(=O)(=O)NC(=O)c2ccc(N3CCN(Cc4ccccc4-c4ccc(Cl)cc4)CC3)cc2)cc1[N+](=O)[O-]` (stereo not drawn), the Potency result in assay [1], in assay [2] and in assay [3] was “inactive” throughout.
As to `C=C1CCN([C@H](C)[C@](O)(Cn2cncn2)c2ccc(F)cc2F)CC1`, the Potency entry in assay [1], in assay [2] and in assay [3] was “inactive” each time.
For the compound `CCCCOc1ccc(-c2cncc(C(=O)NCc3cccnc3N3CCOCC3)c2)cc1Cl`, the Potency entry in assay [1], in assay [2] and in assay [3] was “inactive” each time.
